# Measured values: PubChem BioAssay AID434927 (Sanford-Burnham Center for Chemical Genomics, 2010)
# A number with no mark means an inactive call. Activity calls are given as the source filed them.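 Rule for the calls: active = inhibition above about 23% in any of six single-dose repeats (limit read from the data); inactive = the rest.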
# Biological target: Intestinal-type alkaline phosphatase (Homo sapiens) (UniProt P09923)
# Assay: human IAP inhibitors, confirmation, biochemical, luminescence, single concentration, uHTS hits (AID 434927);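 note: plate controls were DMSO wells with enzyme for no effect and wells lacking enzyme for full effect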
# Conditions: purified human IAP, CDP-Star luminescence, 30 min; at 8.3 µM; active compounds read high
# Sequence of Intestinal-type alkaline phosphatase (Homo sapiens) (P09923 whole entry, looked up): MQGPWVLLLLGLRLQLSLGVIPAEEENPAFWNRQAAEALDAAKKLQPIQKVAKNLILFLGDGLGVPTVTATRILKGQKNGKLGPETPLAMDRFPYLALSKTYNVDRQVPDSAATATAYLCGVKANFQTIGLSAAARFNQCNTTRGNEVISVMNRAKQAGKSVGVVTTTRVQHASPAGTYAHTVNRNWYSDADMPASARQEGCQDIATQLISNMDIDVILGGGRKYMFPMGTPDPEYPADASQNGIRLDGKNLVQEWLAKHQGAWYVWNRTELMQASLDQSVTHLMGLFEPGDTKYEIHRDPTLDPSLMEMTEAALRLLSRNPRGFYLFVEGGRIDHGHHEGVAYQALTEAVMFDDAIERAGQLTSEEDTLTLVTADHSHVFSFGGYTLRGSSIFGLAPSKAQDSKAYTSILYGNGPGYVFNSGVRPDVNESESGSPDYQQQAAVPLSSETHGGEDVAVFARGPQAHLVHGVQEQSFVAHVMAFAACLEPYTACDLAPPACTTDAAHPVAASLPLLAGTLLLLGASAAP
row,SMILES,inhibition
1,Cc1ccc(O)c(-c2cc(C(=O)NCc3ccc4c(c3)OCO4)[nH]n2)c1,19.7% (active)
2,Nc1c(N2CCCC2)cc(Cl)c2nonc12,41.3% (active)
3,C=CCN1C(=O)C2(NNc3ccccc3O2)c2ccccc21 (stereo not drawn),-92.8%
4,O=c1c2c(-c3cccs3)csc2ncn1-c1ccc(Br)cc1,-112%
5,O=C(Cc1ccc(Cl)c(Cl)c1)NNC(=S)NCC1CCCO1 (stereo not drawn),-97.6%
6,O=C(N/N=C/c1c(F)cccc1Cl)c1cc(C2CC2)[nH]n1,37.7% (active)
7,Nc1ccc(-c2c3ccc(=O)cc-3oc3cc(O)ccc23)cc1C(=O)O,64.5% (active)
8,COc1ccccc1CNC(=O)CN(c1ccc(C)cc1)S(=O)(=O)c1c(C)noc1C,32.5% (active)
9,N#Cc1c(-c2ccccc2)nc(N2CCOCC2)[nH]c1=O,27.5% (active)
10,O=C1C2C3C=CC(C3)C2C(=O)N1c1n[nH]c(-c2cccnc2)n1 (stereo not drawn),-82.5%
11,OC1CN=C2Sc3ccccc3N2C1 (stereo not drawn),-100%
12,c1ccc(CSCCc2ccncc2)cc1,-33.2%
13,CCCCCCCn1c(=N)n(CC(=O)c2ccco2)c2ccccc21,-49.6%
14,CC1=NN(Cc2ccccc2)C(=O)/C1=C\c1ccc(N(C)C)cc1,65.6% (active)
15,Cc1ccc(Cl)cc1NC(=O)C(=O)N/N=C/c1ccc2c(c1)OCO2,40.1% (active)
16,Cc1cccc(OCC(=O)NNC(=O)c2ccc3nc[nH]c3c2)c1,-117%
17,C[C@@H](NC(=O)c1[nH]cnc1C(=O)Nc1ccon1)c1ccccc1,-80%

row,SMILES,inhibition
1,O=C(/C=C/c1ccccc1O)c1ccco1,-104%
2,Cc1ccc(-n2ncc3c(NNC(=O)c4ccco4)ncnc32)cc1C,41.4% (active)
3,CN(C)c1ccc2nc3c(=O)[nH]c(=O)nc-3n(CC(O)C(O)C(O)CO)c2c1 (stereo not drawn),-87.3%
4,CCOC(=O)c1cnc(SCC(=O)c2ccccc2)nc1N,-436%
5,CCOc1ccc(CC(=O)NNC(=S)NC2CCCCC2)cc1OCC,-79.5%
6,CCn1cnc2sc(C(=O)O)c(C)c2c1=O,64% (active)
7,Cc1cc(C)c2nc(SCC(=O)NNC(=O)c3ccco3)c(C)cc2c1,-58.7%
8,CCn1nc(C)c(CN2CCC(C(=O)Nc3cccc(-c4cccc(F)c4)c3)CC2)c1C,50.7% (active)
9,O=c1c2cc(O)c(O)cc2oc2cc(O)c(C3OC(CO)C(O)C(O)C3O)c(O)c12 (stereo not drawn),-148%
10,COc1ccc(O)c(/C=N/NC(=S)NCCc2ccccc2)c1,-91.2%
11,CN(C)S(=O)(=O)c1cccc(NC(=S)NNC(=O)c2cc3ccccc3cc2O)c1,72.3% (active)
12,Cc1ccc(NCc2ccc([N+](=O)[O-])s2)cc1,26.1% (active)
13,CCOC(=O)c1c(NC(=O)Cn2cc([N+](=O)[O-])cn2)sc2c1CCC2,-90.5%
14,CN(Cc1ccccc1)C(=O)Nc1ccc(Cl)cc1,-58.7%
15,Oc1ccc(N=Nc2c(O)ccc3ccccc23)cc1,-91.9%
16,O=C(CSc1nc(-c2cccs2)cc(C(F)(F)F)n1)NCc1ccccc1,36.7% (active)
